Measurements taken from PubChem BioAssay AID624351 (Southern Research Specialized Biocontainment Screening …, 2012).
In all, about 2,400 compounds went through this assay and about 1,400 (58%) were called active. So high a share suggests a set chosen from earlier hits. The list shows a part of the results. Unmarked numbers belong to inactive results.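 Rule for the calls: active = inhibition of 30% or more at any tested dose; inconclusive = primary hits over the limit that were never retested; inactive = the rest.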

Test: ADP Hunter readout inhibition without MgcRacGAP – biochemical, coupled enzyme counter-screen, artefact control for MgcRacGAP inhibitor project, dose response (AID 624351);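 note: signal is the ADP detection kit reading of free GDP without any GAP enzyme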;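 for inhibition: 0% = median positive control wells and 100% = median negative control wells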
Conditions: fluorescence, no MgcRacGAP; series mostly up to 80 µM

Which IC50 does the source give for `O=C(/C=C/Nc1ccc(Nc2ccccc2)cc1)c1cccs1` here?
Its IC50 is “inactive”.

Which IC50 does the source give for `CCN1CCN(CCCOc2ccc(Cl)cc2Br)CC1` here?
Its IC50 is “inactive”.

With `Cc1nc2ccccc2nc1N/N=C/c1ccc(O)cc1` as the compound, how does the IC50 read?
Its IC50 is 30.5 µM (active).

With `COc1cc(/C=C/c2ccc3cccc(O)c3n2)ccc1O` as the compound, how does the IC50 read?
Its IC50 is 81.5 µM (active).

With `COc1cc(/C=C/C(=O)OCC(=O)N(CC(C)C)c2c(N)n(Cc3ccccc3)c(=O)[nH]c2=O)ccc1O` as the compound, how does the IC50 read?
Its IC50 is 61.2 µM (active).

For `S=c1[nH]cc2cnccn12`, which IC50 is on record?
Its IC50 is 72.1 µM (active).

With `Cc1ccccc1CN1CCN(C(=O)c2cccc3ccccc23)CC1` as the compound, how does the IC50 read?
Its IC50 is “inactive”.

For `O=C(Nc1ccc(N2CCCCCC2)cc1)c1ccc[nH]1`, which IC50 is on record?
The IC50 was 38.8 µM (active).

With `CCN(CC)S(=O)(=O)c1ccc(C)c(NC(=O)CN2CCN(C)CC2)c1` as the compound, how does the IC50 read?
Its IC50 is “inactive”.

For `CN(C)c1ccc(/C=N/O)cc1`, which IC50 is on record?
Its IC50 is 23.9 µM (active).

With `CCOC(=O)c1oc2cc(O)cc(C)c2c1C` as the compound, how does the IC50 read?
Its IC50 is 54.1 µM (active).

Which IC50 does the source give for `COc1ccccc1NS(=O)(=O)c1ccc(C)c(C(=O)N2CCN(c3ccc(O)cc3)CC2)c1` here?
Its IC50 is 23.6 µM (active).

For `COc1ccccc1CNC(=O)C[C@@H]1C[C@H]2c3cc(N(C)C)ccc3O[C@H]2[C@H](CO)O1`, which IC50 is on record?
The IC50 was “inactive”.

Which IC50 does the source give for `Clc1cc(Br)ccc1OCCOCCN1CCCC1` here?
Its IC50 is “inactive”.

With `Cc1ccc(C)n1/N=C1/NC(=O)CS1` as the compound, how does the inhibition read?
The inhibition was -5.01% [at 10 µM].

Which IC50 does the source give for `COc1ccc(NC(=O)Nc2ccc(N(C)C)cc2)cc1` here?
The IC50 was 21.9 µM (active).

For `CN(C)CCCN1c2ccc(O)cc2Sc2ccc(Cl)cc21`, which IC50 is on record?
The IC50 was 13.1 µM (active).

Which IC50 does the source give for `COc1cc(-c2cc(-c3ccc(F)cc3)nc(N)c2C#N)ccc1O` here?
The IC50 was “inactive”.

For `CN(C)c1ccc(N/C=C/C(=O)C(C)(C)C)cc1`, which IC50 is on record?
Its IC50 is 7.04 µM (active).

With `C=CCc1cc(C=Nc2ccc(N3CCOCC3)cc2)cc(OCC)c1O` as the compound, how does the IC50 read?
The IC50 was 14.6 µM (active).

Which IC50 does the source give for `CCN1/C(=C/c2ccc3cc(C)ccc3[n+]2CC)Sc2ccccc21` here?
Its IC50 is “inactive”.

With `COc1ccc(C2NC(c3ccc(OC)cc3OC)C(C)C(=O)C2C)c(OC)c1` (centres undefined) as the compound, how does the IC50 read?
Its IC50 is “inactive”.

Which IC50 does the source give for `COc1cc(/C=N\NC(=O)CNC(=O)c2cccc([N+](=O)[O-])c2)ccc1O` here?
The IC50 was 18.4 µM (active).

For `Oc1ccc(Nc2ncnc3c2oc2ccccc23)cc1`, which IC50 is on record?
Its IC50 is 20 µM (active).

For `Oc1ccc(/C=N/Nc2nccnc2Cl)cc1`, which IC50 is on record?
The IC50 was 21.1 µM (active).

With `COc1ccc(OC)c(CN2CCN(Cc3cccc4ccccc34)CC2)c1` as the compound, how does the IC50 read?
The IC50 was “inactive”.

For `CN1C=CC(=CC=C2C=CC(=O)C=C2)C=C1`, which IC50 is on record?
The IC50 was 23.1 µM (active).

Which IC50 does the source give for `COc1cc(CNCCNC(=O)c2nonc2N)ccc1OCc1ccc(Cl)cc1` here?
Its IC50 is “inactive”.

Which IC50 does the source give for `Clc1ccccc1CNCc1ccc2c(c1)OCO2` here?
Its IC50 is “inactive”.
